# Experimental data as given in PubChem BioAssay (NCI).
# The panel holds about 83,000 compounds, 20% with a hit somewhere; the sample as a whole holds those more often.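 Plates (96-well) were seeded with cells, treated with compound at one concentration, and incubated for 48 hours before percent growth was determined.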 Activity calls are given as the source filed them.
# Tested on: NCI-H460 lung
# Assay: NCI-60 one-dose screen, 48 h (100 = growth as untreated, 0 = no growth, -100 = all killed)
# Conditions: 10 µM
# Protocol: Growth inhibition of the NCI-H460 human Non-Small Cell Lung tumor cell line is measured as a screen for anti-cancer activity. Cells are grown in 96 well plates and exposed to the test compound for 48 hours. Compounds are tested at a single concentration, which is 10^-5 M for most compounds. The reported endpoint is percent growth (GI% or GIPRCNT), where numbers from 0 - 100% represent growth inhibition, and numbers from -100% - 0 represent cell death. For example, a value of 40 represents 60% growth inhibition. A value of 0 means no net growth occurred over the course of the experiment. A value of -40 indicates 40% of cells at the beginning of the experiment died by the end of the experiment. A value of -100 means all cells are dead at the end of the experiment.
# NCI-60 Human Tumor Cell Lines Screen was performed using the standard one-dose NCI protocol, which is described in more detail at https://dtp.cancer.gov/discovery_development/nci-60/default.htm.
# Compounds with GIPRCNT values below 10 were considered active. Activity score was based on GIPRCNT using the following formula: […]
# Score is 0 for GIPRCNT values of 100 or above, 50 for GIPRCNT values of 0, and 100 for GIPRCNT values of -100.
row,Structure (SMILES),growth
1,O=C1/C(=C\c2ccc(F)cc2)CN(C(=O)c2ccc([N+](=O)[O-])cc2)C/C1=C\c1ccc(F)cc1,68.4% (inactive)
2,CC(C)=NNc1ncnc2c1ncn2C1OC(CO)C(O)C1O (stereo not given),-2.28% (active)
3,COc1cc(-c2cc(C(=O)N3CCN(C(=O)c4ccccc4NCc4ccco4)CC3)nc3cc(-c4ccccc4)nn23)cc(OC)c1OC,7.61% (active)
4,C=C1c2c(C)nn(-c3ccc(OC)cc3)c2N(C)C23C[C@@H]1C1(C)c4c(C)nn(-c5ccc(OC)cc5)c4N(C)C(C)(C[C@H]12)C3 (stereo not given in full),6.82% (active)
5,Cc1ccc(CC#N)cc1C,99.1% (inactive)
6,Cc1ccc(S(=O)(=O)OCCN(CCOS(=O)(=O)c2ccc(C)cc2)c2c[nH]c(=O)[nH]c2=O)cc1,114% (inactive)
7,COc1ccc(-c2ccc3cc(C(=O)Nc4ccc(O)c(C(=O)/C=C/c5cc(OC)c(OC)c(OC)c5)c4)ccc3c2)cc1,95.9% (inactive)
8,O=c1[nH]c2ccc(Cl)cc2c2ccccc12,42.7% (inactive)
9,Cc1ncc(-c2ccoc2)c(NC2CCCCCC2)n1,106% (inactive)
10,COc1ccc(OC)c(/C=C/c2nc(SC)n(-c3ccc(Cl)cc3)n2)c1,85.2% (inactive)
11,O=[N+]([O-])c1ccc(Oc2cc(Cl)c(Cl)cc2Cl)c(C(F)(F)F)c1,97.7% (inactive)
12,C/C(N)=C(\C#N)C(=O)c1ccccc1,103% (inactive)
13,O=C1/C(=C\c2ccc(F)cc2)CN(C(=O)c2ccccc2F)C/C1=C\c1ccc(F)cc1,17.8% (inactive)
14,CN(C)c1ccc(N=C2C=CC(=O)c3ccccc32)cc1,15.3% (inactive)
15,N#CSCC1CC(O)(c2ccccc2)CC(c2ccc(Cl)cc2)O1 (stereo not given),37.2% (inactive)
16,O=C(CNC(=O)OCc1ccccc1)NCC(=O)Oc1ccc([N+](=O)[O-])cc1,101% (inactive)
17,C/C(=N\Nc1nc2ccccc2s1)c1ccncn1,23.2% (inactive)
18,CCCCN(CCCC)c1cc(C(=O)CCCCCN)c2ccccc2n1,31.8% (inactive)
19,CCOC1(OCC)OC(c2ccccc2)=C(C#N)C(/C=C\c2ccccc2)C1(OCC)OCC (stereo not given),81.8% (inactive)
20,O=C(C[P+](c1ccccc1)(c1ccccc1)c1ccccc1)C[P+](c1ccccc1)(c1ccccc1)c1ccccc1,-68.3% (active)

row,Structure (SMILES),growth
1,CCOC(=O)N1C/C(=C/c2ccc(OC)cc2)C(=O)/C(=C/c2ccc(OC)cc2)C1,42% (inactive)
2,CCN(CC)CCCC(C)Nc1nc(-c2ccc(OC)cc2)nc2cc(Cl)ccc12 (stereo not given),72.5% (inactive)
3,O=C(Nc1cccc(-n2cc(-c3ccncc3)c(-c3ccc(O)c(Cl)c3)n2)c1)Nc1cccc(C(F)(F)F)c1,-4.53% (active)
4,c1ccc2c(c1)oc1c3cccnc3ccc21,81.6% (inactive)
5,COc1cc(C(=C2O[C@@H]([C@H]3COC(C)(C)O3)[C@H]3OC(C)(C)O[C@@H]23)c2cc(OC)c(OC)c(OC)c2)cc(OC)c1OC,111% (inactive)
6,O=C1ON=[N+](c2ccc(Cc3ccc([N+]4=NOC(=O)C4CN4CCOCC4)cc3)cc2)C1CN1CCOCC1 (stereo not given),82.9% (inactive)
7,COc1ccc(Nc2nc3ccc(NC(=O)NC4CCCCC4)cc3[nH]c2=O)cc1,102% (inactive)
8,CN(Cc1ccccc1)Cc1ccc([N+](=O)[O-])cc1I,97.3% (inactive)
9,N#CCCN1C/C(=C/c2ccccc2)C(=O)/C(=C/c2ccccc2)C1,71% (inactive)
10,COc1cc2nc(Nc3cccc(C(=O)O)c3)nc(N)c2cc1OC,108% (inactive)
11,COc1ccc(-c2cc(/C=C3\C(=O)Nc4ccc(OC)cc43)[nH]n2)cc1,16.4% (inactive)
12,O=C(Cc1csc2nc(-c3ccc(Cl)cc3)cn12)N/N=C/c1ccccc1O,18.5% (inactive)
13,Oc1[nH]c2ccc(Cl)cc2c1/C=c1/ccc2c(c1)N=C(c1cccs1)N=2,66.1% (inactive)
14,Nc1ncnc2[nH]c(=O)[nH]c12,95.5% (inactive)
15,CCCCCCCCCCCCCCCCCC(=O)OCCCCCCC,109% (inactive)
16,COc1cc2c(cc1OCCCCCCN1CCN(CC(=O)Nc3ccc(Cl)cc3C(=O)c3ccccc3Cl)CC1)N=CC1CCCN1C2=O (stereo not given),-30.5% (active)
17,c1ccc(CNc2ncnc3scc(-c4cccs4)c23)nc1,77.4% (inactive)
18,O=C1/C(=C\c2ccccc2)CN(C(=O)c2ccccc2)C/C1=C\c1ccccc1,60.1% (inactive)
19,CCCC(F)C(=O)O (stereo not given),106% (inactive)
20,COc1ccc(-c2nc3ccccn3c2-c2nnc(-c3cc(OC)c(OC)c(OC)c3)o2)cc1,21.6% (inactive)
